# Source: PubChem (National Center for Advancing Translational Sciences (NCATS))
# LmPK inh: LmPK (Leishmania mexicana) enzyme inhibition | Potency, µM (doses to about 57.5 µM), usual class: inhibitors | purified LmPK, Kinase-Glo ATP luminescence, 1 h | Q27686 | actives 0.37% (n = 290,000)
#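 Kinase-Glo luminescence read after 1 h RT reaction of 0.1 nM LmPK with 0.5 mM PEP and 0.1 mM ADP. Activity scaled between uninhibited and enzyme-free controls.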
# Shiga inhibitor: inhibitors of Shiga toxin in Vero cells. Vero cells, Shiga toxin protein synthesis inhibition reporter. inhibition, % at 38.7 µM. actives 9.2% (n = 290,000); in the data active means inhibition mostly above about 28%, no sharp cut-off; inactive means mostly below about 43%
# FBPA Giardia inh: Giardia lamblia aldolase inhibition. Potency, µM (top dose mostly 59.6 µM), usual class: inhibitors. actives 0.71% (n = 290,000). AID 2451. purified Giardia FBPA; further: nearly all actives have a fitted effect of over 55% in size
# Target sequence (A8B2U2 whole entry, looked up): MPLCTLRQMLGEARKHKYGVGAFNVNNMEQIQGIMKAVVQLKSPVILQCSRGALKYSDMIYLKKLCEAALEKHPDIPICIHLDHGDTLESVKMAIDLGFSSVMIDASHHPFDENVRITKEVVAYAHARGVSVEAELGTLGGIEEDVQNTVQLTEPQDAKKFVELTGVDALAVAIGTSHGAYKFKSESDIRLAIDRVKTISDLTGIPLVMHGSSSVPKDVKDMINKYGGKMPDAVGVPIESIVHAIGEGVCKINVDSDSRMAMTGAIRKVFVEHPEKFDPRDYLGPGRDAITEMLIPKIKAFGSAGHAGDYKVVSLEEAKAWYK
#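 Giardia FBPA (40 nM reagent) was preincubated 10 min at RT with compound (up to 57.5 uM final), then substrate plus GAPDH/TPI/NAD/arsenate coupling system with diaphorase/resazurin was added; resorufin fluorescence (525/598 nm) was read after 20 min.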
# TbPYK inhibitor: T. brucei pyruvate kinase inhibition. AID 624173. TbPYK enzyme, Kinase-Glo Plus ATP luminescence, 45 min. Potency, µM (titrated, usually from 76.8 µM), usual class: inhibitors. actives 0.12% (n = 410,000). Q57TT1; further: nearly all actives have a fitted effect of over 50% in size
#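 Luminescent Kinase-Glo Plus end-point after 45 min room-temperature reaction of T. brucei pyruvate kinase started with 130 uM ADP (final). Buffer TEA 50 mM pH 7.2 with KCl, MgCl2, BSA, Tween-20; titration-based qHTS with fitted concentration-effect curves.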
# CHX counter: counter-screen hit for Shiga toxin inhibitors, cycloheximide; max response, %; actives 12% (n = 300,000); cell reporter, cycloheximide protein synthesis inhibition counterscreen; in the data active means max response mostly above about 13%, no sharp cut-off; inactive means mostly below about 14%; further: read at 38.3 µM for the half of the compounds with a filed dose
# RE007 growth inh: less growth of the S. pombe RE007 Vpr strain; AID 651644; actives 0.21% (n = 360,000); S. pombe RE007 Vpr strain, BacTiter-Glo ATP luminescence, 24 h; Potency, µM (titrated, usually from 92.2 µM), most hits filed as inhibitors; active means well fitted falling curve with a large enough effect; inconclusive means small, poorly fitted or top-dose-only effect; inactive means no such curve, though single readings can be large or run the other way; further: nearly all actives have a fitted effect of over 50% in size
#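 Fission yeast RE007 carrying one integrated HIV-1 vpr copy, seeded at OD 0.01 in PMG+AL medium with 23 nL pinned compound. Grown 24 h at 30 degrees; viability read by BacTiter-Glo luminescence after 5 min.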
# A number is an active result; i = inactive; ? = inconclusive; nt = not tested or not shown; + = active, no number; [ ] = remark or other dose. Many of the other results were omitted from the sample, so hits are more common in it than they were. Unless noted, the call rests on the fitted dose curve; in most records, active means well fitted curve in the direction sought with a large enough effect; inconclusive means small, poorly fitted or top-dose-only effect, or another doubt; inactive means no such curve, though single readings can be large; an effect the other way counts as inactive or inconclusive.
SMILES,LmPK inh,Shiga inhibitor,FBPA Giardia inh,TbPYK inhibitor,CHX counter,RE007 growth inh
CC(=O)N1CCC(N(CCN2CCOCC2)C(=S)Nc2ccccc2C)CC1,i,i,i,i,i,i
CCc1ccc(NC(=O)C(=O)NCCc2sc(-c3ccc(OC)c(OC)c3)nc2C)cc1,nt,nt,nt,i,nt,nt
CC[C@H](C)[C@H](NC(=O)[C@H](CCC(=O)O)NC(=O)[C@@H](N)CO)C(=O)N[C@@H](CCC(N)=O)C(=O)N[C@@H](CC(C)C)C(=O)N[C@@H](CCSC)C(=O)N[C@@H](Cc1cnc[nH]1)C(=O)N[C@@H](CC(N)=O)C(=O)N[C@@H](CC(C)C)C(=O)NCC(=O)N[C@@H](CCCCN)C(=O)N[C@@H](Cc1cnc[nH]1)C(=O)N[C@@H](CC(C)C)C(=O)N[C@@H](C)C(=O)N[C@@H](CO)C(=O)N[C@H](C(=O)N[C@@H](CCC(=O)O)C(=O)N[C@@H](CCCNC(=N)N)C(=O)N[C@@H](CCSC)C(=O)N[C@@H](CCC(N)=O)C(=O)N[C@@H](Cc1c[nH]c2ccccc12)C(=O)N[C@@H](CC(C)C)C(=O)N[C@@H](CCCNC(=N)N)C(=O)N[C@@H](CCCCN)C(=O)N[C@@H](CCCCN)C(=O)N[C@@H](CC(C)C)C(=O)N[C@@H](CCC(N)=O)C(=O)N[C@@H](CC(=O)O)C(=O)N[C@H](C(=O)N[C@@H](Cc1cnc[nH]1)C(=O)N[C@@H](CC(N)=O)C(=O)N[C@@H](Cc1ccccc1)C(=O)O)C(C)C)C(C)C,nt,i,i,nt,i,nt
Fc1ccc(-c2csc(N3CCSCC3)n2)cc1,i,98.5,i,i,32.3,i
COc1ccc(C(=O)NCC(c2ccc3c(c2)OCO3)N2CCN(c3ccccc3F)CC2)cc1 (centres undefined),nt,nt,nt,i,nt,nt
CCOC(=O)Nc1ccc(C(=O)/C=C/c2ccccc2)cc1,i,i,i,i,22,i
O=C(c1ccc2c(c1)OCO2)C1CCCN(C(=O)C2CCOCC2)C1 (centres undefined),i,i,i,i,i,i
Cc1cc(Cl)ccc1OCc1nc(-c2ccc(O)cc2)n[nH]1,i,i,i,i,i,i
COc1ccc2c(c1)CCc1c(C(=O)NC3CCCCC3)noc1-2,i,59,i,i,45,i
COc1ccc2nc(NC(=O)CSc3nnnn3C)sc2c1,i,46,i,i,28,i
Cc1nc(-c2ccc(NC(=O)Cc3ccccc3)cc2)cs1,i,86.8,i,i,43.4,i
Cc1ccc(-n2nnnc2SCC(=O)NC(=O)Nc2ccc3c(c2)OCCO3)cc1,i,75,i,i,23,i
CC(=O)Nc1c(Nc2ccccc2)c2ccccc2oc1=O,i,i,i,i,i,i
O=C(NCCc1ccccc1)c1ccc(Cl)nc1,i,60,i,i,33,i
Cc1cc(-c2ccc(S(=O)(=O)Nc3ccc(Br)c(C)c3)s2)on1,nt,nt,nt,i[15.4 µM],nt,nt
C=CCn1cnc2c(nnn2-c2ccc(C)c(C)c2)c1=O,i[11.5 µM],88.0,i,i,40.1,i
Cc1cccc(C)c1Nc1sc(C(=O)c2ccccc2)c(N)c1C(=O)Nc1ccc(F)cc1,nt,nt,nt,i,nt,nt
Cc1nccc2oc(=O)c(NC(=O)c3ccc(Cl)cc3)cc12,i,i,i,i,i,?
Cc1cccc(NC(=O)c2ccc(C(=O)Nc3cccc(C)c3C)cc2)c1C,nt,nt,nt,i,nt,nt
O=C(Nc1ccccc1)O/N=C/c1ccncc1,i,i,i,i,17,i
Nc1nnc(SCc2ccc([N+](=O)[O-])cc2)s1,i,i,i,i,8.0,i
CCn1c(SCc2c(F)cccc2Cl)nnc1-c1ccco1,i,34,i,i,12,i
NCCCC[C@H](NC(=O)[C@@H]1CCCN1C(=O)[C@H](CO)NC(=O)[C@H](CC(=O)O)NC(=O)CNC(=O)[C@H](CCCN=C(N)N)NC(=O)CN)C(=O)O,nt,i,i,nt,i,nt
COc1ccc(-c2ccc3c(n2)CCCN3C[C@H](O)CN2CCCc3nc(C)c(C)cc32)cc1,nt,nt,i[12.9 µM],nt,nt,nt
CCN1/C(=C2\C(=O)N(C)C(=S)N2C)C=Cc2cc(C)ccc21,16µM,i,i,i,i,i
Oc1ccccc1CNc1nccs1,i,i,i,i,i,i
Cc1ccc(S(=O)(=O)N2CCNC(=O)CC2)cc1,i,i,i,i,i,i
O=C(Nc1ccc2oc(-c3ccccc3)nc2c1)C1CCCO1 (centres undefined),i,67,i,i,45,i
C(=N\n1cnnc1)/c1cccc(OCCOc2ccccc2)c1,i,94.3,i,i,20.5,i
Clc1ccc(-c2csc(N/N=C/c3ccco3)n2)cc1,i,79,i,i,38,i
